Results filed as inconclusive are left out. The source made the active and inactive calls. Calls come from the whole dose curve; as a rule, active = well fitted activation curve with a large enough effect in the repeat runs; inconclusive = weak or mixed curves; inactive = flat fitted curve, though single readings scatter.
% is set by controls: 0 for no effect and ±100 for the full control effect.

This test in a line: A CellTox Green Cytotoxicity Assay to monitor cytotoxicity in HepG2 cells - 8 hour (AID 1224890). Note: nearly all actives have a fitted effect of over 45% in size. The note with it: CellTox Green fluorescence; series mostly up to 76.8 µM; cytotoxicity increase: at the top concentration. An excerpt: National Center for Advancing Translational Sciences [NCATS]
NIH Chemical Genomics Center [NCGC]
U.S. Environmental Protection Agency [EPA]
National Institutes of Environmental Health Sciences [NIEHS]
National Toxicology Program [NTP]
Cell-based models are critical for drug discovery. Determining the natural cytotoxic effects resulting from test compounds is an essential research activity. A CellTox Green Cytotoxicity Assay to monitor cytotoxicity in real time of continues cell culture during 40 hours of the compound treatment was used to screen Tox21 10K library compounds in HepG2 cells. CellTox Green Cytotoxicity Assay is a nonlytic, homogeneous, biofluorescent method to measure cytotoxicity in cell culture after experimental manipulation. The assay system uses a proprietary asymmetric cyanine dye that is excluded from viable cells but preferentially stains the dead cell's DNA. […] Viable cells produce no appreciable increases in fluorescence. Therefore, the fluorescence signal produced by the binding interaction with dead cell DNA is proportional to cytotoxicity.
The mixture of HepG2 cell suspension and reagents were dispensed at 600cells/6 ul/well in 1536-well tissue culture treated black solid bottom plates using a Multidrop dispenser. After the assay plates were incubated at a 37 C/5% CO2 incubator for 5 hours, 23 nL of compounds dissolved in DMSO, positive and negative controls was transferred to the assay plate by a pintool work station. The plates were incubated at 37 C for 40 hours. The fluorescence intensity were measured at 0h, 8h, 16h, 24h, 32h and 40h time points using ViewLux plate reader during compound treatment.
As to `COC(=O)C(c1ccccc1)C1CCCCN1` (stereo not given), the “cytotoxicity increase” value was 3.27% (inactive). Regarding `O=c1oc2ccccc2c(O)c1C1CCCc2ccccc21` (stereo not given), the “cytotoxicity increase” value was -5.95% (inactive). The value for `CCNc1nc(NC(C)C)nc(OC)n1` was -2.07% (inactive); that for `COc1cc(OC)nc(NC(=O)NS(=O)(=O)c2ncccc2OCC(F)(F)F)n1` was -2.34% (inactive); that for `COc1cc2c(cc1OC)[C@@]13CCN4CC5=CCO[C@H]6CC(=O)N2[C@H]1[C@H]6[C@H]5C[C@H]43` was -1.86% (inactive). On to `CC(C=O)Cc1ccc2c(c1)OCO2` (stereo not given), for which the “cytotoxicity increase” value is 4.66% (inactive). With `COC(=O)c1ccccc1S(=O)(=O)NC(=O)N(C)c1nc(C)nc(OC)n1` the figure was -2.27% (inactive). As to `ClC(Br)Br`, the “cytotoxicity increase” value was -2.35% (inactive).

In the case of `ClC(Cl)C(Cl)Cl`, the “cytotoxicity increase” value is -0.469% (inactive). On to `COC(C)(C)C`, for which the “cytotoxicity increase” value was 0.359% (inactive). With `O=C1CN2CCOC2(c2ccccc2Cl)c2cc(Cl)ccc2N1` (stereo not given) the figure was -1.41% [at 35.3 µM] (inactive); with `O=C(NCO)NCO`, -5.2% (inactive). For `Cc1ncc2n1-c1ccc(Cl)cc1C(c1ccccc1F)=NC2`, the “cytotoxicity increase” value was 0.276% [at 35.3 µM] (inactive). Turning to `CCCSC(=O)N(CCC)CCC`, the “cytotoxicity increase” value was -5.4% (inactive). Turning to `O=[N+]([O-])c1cccc2c([N+](=O)[O-])cccc12`, the “cytotoxicity increase” value was -15.6% (inactive). Turning to `CCOC(=O)/C=C(C)/C=C/C[C@@H](C)CCCC(C)C`, the “cytotoxicity increase” value was -4.92% (inactive). The value for `CCN(CC)c1nc(C)cc(OP(=S)(OC)OC)n1` was 2.98% (inactive); that for `O=C(CCCN1CCC(n2c(=O)[nH]c3ccccc32)CC1)c1ccc(F)cc1` was -2.02% [at 35.3 µM] (inactive).

Consider `CC(C)[N+](=O)[O-]`, for which the “cytotoxicity increase” value was -10.9% (inactive). As to `CCOC(=O)NC(=S)Nc1ccccc1NC(=S)NC(=O)OCC`, the “cytotoxicity increase” value was -4.12% (inactive). The value for `CCCCOP(=O)(O)OCCCC` was 9.55% (inactive). With `Nc1ccccc1Cl`, the “cytotoxicity increase” value was -0.266% (inactive). Turning to `CN(N=O)C(N)=O`, the “cytotoxicity increase” value was -7.09% (inactive). With `O=[N+]([O-])c1ccc2c3c(cccc13)CC2` the figure was 10.3% (inactive).

On to `O=C(Nc1ccccc1)N(Cc1ccc(Cl)cc1)C1CCCC1`, for which the “cytotoxicity increase” value is -15% (inactive). The value for `CN1C(=S)CN=C(c2ccccc2)c2cc(Cl)ccc21` was -0.772% [at 35.3 µM] (inactive); that for `CN1CCN(C(=O)O[C@H]2c3nccnc3C(=O)N2c2ccc(Cl)cn2)CC1` was -26.4% [at 35.3 µM] (inactive). The value for `CCOP(=S)(OCC)Oc1nc(Cl)n(C(C)C)n1` was -7.21% (inactive). With `CCS(=O)(=O)C(C)(C)S(=O)(=O)CC` the figure was -2.03% [at 35.3 µM] (inactive); with `CC(CC(C#N)(c1ccccc1)c1ccccc1)N(C)C` (stereo not given), 7.29% (inactive).

Turning to `CCC1(c2ccccc2)C(=O)N=C(O)NC1=O` (stereo not given), the “cytotoxicity increase” value was -7.46% (inactive). The value for `Cc1ncc(CNC(=O)N(CCCl)N=O)c(N)n1` was 3.29% [at 35.3 µM] (inactive); that for `O=C1OC(=O)C2C1C1(Cl)C(Cl)=C(Cl)C2(Cl)C1(Cl)Cl` (stereo not given) was -15.7% (inactive). With `COC(=O)c1c(C(F)F)nc(C(F)(F)F)c(C2=NCCS2)c1CC(C)C` the figure was 1.03% (inactive); with `OC(c1ccccc1)(c1ccccc1)C1CCNCC1`, -8.51% [at 35.3 µM] (inactive); with `CNC(=O)Oc1ccc(N(C)C)c(C)c1`, -6.78% (inactive). As to `O=CNC(N1CCN(C(NC=O)C(Cl)(Cl)Cl)CC1)C(Cl)(Cl)Cl` (stereo not given), the “cytotoxicity increase” value is 2.89% (inactive). `O=[N+]([O-])c1ccc(CBr)cc1`: the “cytotoxicity increase” value is -11.7% (inactive). On to `CCCCOC(=O)c1ccccc1C(=O)O`, for which the “cytotoxicity increase” value is 0.126% (inactive).

As to `CC(C)NCC(O)c1ccc(N)c(C#N)c1` (stereo not given), the “cytotoxicity increase” value was 2.19% [at 35.3 µM] (inactive).

The values above are taken from PubChem BioAssay (Tox21).
